# PubChem BioAssay (NCI)
# About 83,000 compounds went through this panel and 20% of them were active in at least one assay; those are over-represented in the sample as a whole.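 Values shown are percent growth following 48 h exposure of cells in 96-well plates to a single concentration of compound; below 10 was considered active.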 A number with no mark means an inactive call. The source made the active and inactive calls.
# Test system: HL-60(TB) leukemia
# Assay: NCI-60 one-dose screen, 48 h (100 = growth as untreated, 0 = no growth, -100 = all killed)
# Details: 10 µM unless noted
row,SMILES,growth
1,COc1ccc2nc(-c3ccc(OC)c(OC)c3)cc(-c3nnc(SCC(=O)Nc4ccc(C(C)=O)cc4)o3)c2c1,77.7%
2,CN1CCC(=C(c2ccccc2)c2ccccc2)C(c2ccccc2)C1 (configuration not stated),88%
3,CC1CCC(C(C)(C)[N+](C)(C)C)CC1 (configuration not stated),104%
4,COc1ccc(/C(=C/c2cc(OC)c(OC)c(OC)c2)[N+](=O)[O-])cc1,-26.4% (active)
5,CCCC(O)Cn1ncc(C(=O)OCC)c1NC(=O)NCc1cccc(C(F)(F)F)c1 (configuration not stated),71.2%
6,CN1CCN(c2ccc(NC(=O)c3cncnc3Nc3ccc(OCc4cccc(F)c4)c(Cl)c3)cc2)CC1,66.9%
7,Brc1ccccc1Cn1c(-c2cncs2)nc2ccccc21,79.1%
8,O=C(N=C1C(=O)C2(CCCCC2)C2(N=C(c3ccccc3)OC2=O)C12CCCCC2)c1ccccc1 (configuration not stated),71.8%
9,O=C(Nc1ccc(CN2CCOCC2)cc1)c1[nH]ncc1Nc1ncnc2sccc12,-22% (active)
10,COc1ccc(C(=O)C2C(C#N)C(C#N)C3C=Cc4ccccc4N32)cc1 (configuration not stated),-7.91% (active)
11,COc1cc2c(cc1O)CC[C@@H]1[C@@H]2CC[C@]2(C)[C@@H](OCCCN(C)C)CC[C@@H]12,-48.5% (active)
12,CC1(C)C(=O)CC[C@]2(C)[C@H]3C(=O)C=C4[C@@H]5C[C@@](C)(C(=O)NCCNCCN)CC[C@]5(C)CC[C@@]4(C)[C@]3(C)CC[C@@H]12,90.1%
13,Cc1ccc2oc(=O)cc(-c3cc(-c4cc5ccccc5oc4=O)nc(N)c3C#N)c2c1,93.5%
14,O=C(CS)OCC(COC(=O)CS)(COC(=O)CS)COC(=O)CS,67.2%
15,COc1ccc(-c2nnc(-c3c(-c4ccccc4)nc4ncccn34)o2)cc1OC,85.5%
16,CCn1cc(C(=O)N/N=C/c2ccccc2)c(=O)c2cc(F)c(N3CCNC(C)C3)c(F)c21 (configuration not stated),18.1%
17,COc1cc(/C=C2\C(=O)N(CCCCn3c4ccccc4c(=O)c4ccccc43)c3ccccc32)cc(OC)c1O,53.5%
18,COc1cnc2c(c1)C(=O)c1c-2n(CCCN2CCCC2)c(=O)c2cc(F)ccc12,-28.7% (active)
19,C=C(NC(=O)[C@H](C(C)C)N(C)c1cccc2[nH]ccc12)C(=O)OC,109%

row,SMILES,growth
1,CCOc1ccc(-n2c(-c3cc(OC)c(OC)c(OC)c3)nnc2-c2ccc(OC)cc2N)cc1,28.5%
2,C[C@@H]1N=C(c2ccc3ccccc3n2)Nc2nc3ccccn3c2C1=O,97.6%
3,CCC(C)[C@@H]1NC(=O)[C@@H]2CCCN2C(=O)[C@H](Cc2ccccc2)NC(=O)[C@@H]2CCCN2C(=O)[C@H](Cc2ccccc2)NC(=O)[C@@H]2CCCN2C(=O)[C@H](Cc2ccccc2)NC1=O (some centres not stated),95.6%
4,Cc1cccc(C)c1NCc1nnc(-c2ccc(O)cc2)o1,111%
5,C=C1C(=O)O[C@H]2[C@H]1CC/C(Cn1cc(CNC(=O)/C=C/c3c[nH]c4ccccc34)nn1)=C\CC[C@@]1(C)O[C@@H]21,29.9%
6,COc1cc(/C=C/C(=O)N2CCN(C(=O)c3cc(OC)c(OC)c(OC)c3)CC2)ccc1OCCCOc1cc2c(cc1OC)C(=O)N1CCC[C@H]1C=N2,-28% (active)
7,NC(=O)c1cc(I)ccc1NC(=O)COc1ccccc1,-20.5% (active)
8,COc1ccc(C2=C(Br)C(=O)c3nc(C)ccc3C2=O)cc1,66.2%
9,N#CC1(O)CCCCC1,104%
10,CCn1c2ccc(O)cc2c2c(C)c3c[n+](C(C)C)ccc3c(C)c21,70.3%
11,NC(=O)c1ccc(N=C(N)N=C(N)N)cc1,98.7%
12,O=C1CC(c2ccc3c(c2)OCO3)Nc2ccccc21 (configuration not stated),0.897% (active)
13,COc1cc(C2CC(c3cccc(Nc4ccncc4)c3)=NN2c2cc(Cl)cc(Cl)c2)cc(OC)c1OC (configuration not stated),-44.7% (active)
14,C=C1C(=O)O[C@H]2[C@H]1CC/C(Cn1cc(-c3ccc(F)cc3)nn1)=C\CC[C@@]1(C)O[C@@H]21,-18.8% (active)
15,Cc1ccc2nc(N)nnc2c1,125%
16,OCCN1CCN(CC/C=C2/c3ccccc3Sc3ccc(C(F)(F)F)cc32)CC1,73.1%
17,N#Cc1c(NCc2ccccc2I)sc2c1CCCCC2,100%
18,C=C1CCC2C3(C)COC(c4ccc(SC)cc4)OC3CCC2(C)C1C/C=C1/C(=O)OCC1O (configuration not stated),-12.1% (active)
